Compounds with a hit are over-represented: about 7.5% of the library has one in this group of screens.
ELG1 genotox: qHTS screen for small molecules that induce genotoxicity in human embryonic kidney (HEK293T) cells expressing luciferase-tagged ELG1; hit rate 1.3% among 330,000; AID 504466, 2011; Potency, µM (series often up to 46 µM), for inactives: at the top dose activity change, positive = activation, usual class: activators; HEK293T ELG1-luciferase reporter, luminescence, 16 h; also: % of control where 0% means no effect; nearly all actives have a fitted effect of over 60% in size
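Genotoxicity was scored as increased ELG1-luciferase reporter signal, measured by ONE-Glo luminescence (30 min, room temperature). Compound or vehicle exposure of the HEK293T reporter cells lasted 16 hr at 37°C.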
Luc counter: Counterscreen for Luciferase (Kinase-Glo TM) Inhibition. Kinase-Glo luciferase, ATP luminescence, 8 min. AID 1379, 2008. Potency, µM (titrated, usually from 38.3 µM), for the others: top-dose activity change, negative = inhibition, actives largely listed as inhibitors. hit rate 0.28% among 200,000; also: % is scaled to controls: 0 for no effect and ±100 for the full control effect; nearly all actives have a fitted effect of over 60% in size
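Luminescence was the read-out, taken after 8-minute incubation at ambient temperature. Luciferase turned over luciferin with 10 uM ATP in imidazole pH 7.2 buffer containing KCl, MgCl2, Tween 20 and BSA.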
SMN2 splice up: qHTS Assay for Enhancers of SMN2 Splice Variant Expression. HEK293 SMN2-luciferase splicing reporter, luminescence, 30-36 h. AID 1458, 2008. hit rate 2.8% among 210,000. Potency, µM (highest dose often 46.1 µM), inactives show at the highest dose activity change, positive = activation, actives largely listed as activators; also: % of control where 0% means no effect; nearly all actives have a fitted effect of over 55% in size
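HEK293 cells carry an SMN2 minigene-luciferase reporter in which exon 7 inclusion puts luciferase in frame. Cells were seeded at 2000 cells/well, attached for 10-12 hours, then exposed to compounds for 30-36 hours at 37C before ONE-Glo luminescence.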
FLuc counter: qHTS profiling assay for firefly luciferase inhibitor/activator using purifed enzyme and Km concentrations of substrates (counterscreen for miR-21 project); purified FLuc, Km substrates, luminescence inhibition; Potency, µM (top dose mostly 57.5 µM), without a hit: at the highest dose activity change, negative = inhibition, hits mostly inhibitors; hit rate 6.9% among 360,000;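 also: plate controls were vehicle for no effect and reference inhibitor for full effect; nearly all actives have a fitted effect of over 55% in size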
Target sequence (P08659 whole entry, looked up): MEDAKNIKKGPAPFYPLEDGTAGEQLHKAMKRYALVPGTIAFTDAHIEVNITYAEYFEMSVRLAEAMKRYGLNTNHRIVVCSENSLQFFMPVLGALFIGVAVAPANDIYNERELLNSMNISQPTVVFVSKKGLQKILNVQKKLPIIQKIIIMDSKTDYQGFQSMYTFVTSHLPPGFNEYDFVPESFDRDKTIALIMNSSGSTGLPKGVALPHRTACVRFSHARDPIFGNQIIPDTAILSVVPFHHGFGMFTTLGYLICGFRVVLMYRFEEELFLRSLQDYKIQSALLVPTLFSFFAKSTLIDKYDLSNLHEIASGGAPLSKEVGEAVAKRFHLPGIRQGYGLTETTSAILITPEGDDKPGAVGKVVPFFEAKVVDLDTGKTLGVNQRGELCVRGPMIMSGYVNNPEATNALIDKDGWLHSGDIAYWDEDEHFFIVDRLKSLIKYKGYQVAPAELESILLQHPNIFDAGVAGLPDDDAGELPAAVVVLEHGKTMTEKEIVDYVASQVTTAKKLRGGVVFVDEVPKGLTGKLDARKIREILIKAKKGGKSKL
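Purified P. pyralis luciferase (10nM final) with 10uM D-luciferin and 10uM ATP (Km levels) in 50mM Tris acetate pH 7.5, 10mM Mg acetate, 0.01% Tween-20, 0.05% BSA; qHTS 6-point titration, ~60 µM downward; luminescence read.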
Rab9 promoter act: qHTS Assay for Rab9 Promoter Activators. Huh7 Rab9 promoter-luciferase reporter, luminescence, 24 h. Potency, µM (highest dose often 9.22 µM), without a hit: at the highest dose activation, negative = inhibition, most hits filed as activators. hit rate 2.8% among 320,000. AID 485297, 2010; also: % of control where 0% means no effect; nearly all actives have a fitted effect of over 60% in size
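Cell-based reporter: Huh7 stable for Rab9 promoter-driven luciferase, plated in reduced-serum medium with 10% FBS at 1500 cells/well, compound-treated 24 h at 37 °C, luminescence read after 10 min reagent.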
NPC1 promoter act: qHTS Assay for NPC1 Promoter Activators; Huh7 NPC1 promoter luciferase reporter, 24 h; Potency, µM (series often up to 9.22 µM), inactives show at the top dose activation, usual class: activators; hit rate 2.4% among 320,000; also: % of control where 0% means no effect; nearly all actives have a fitted effect of over 60% in size
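Luminescence read-out of NPC1 promoter-driven luciferase in stably transfected Huh7 cells; compounds delivered in DMSO and left 24 h at 37C, 5% CO2, qHTS titration format.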
Starred values were filed as active, the others as inactive; ? = inconclusive; / = no result given; ! = not active in a repeat; [ ] = another dose, or the depositor's remark. Calls follow the shape of the dose curve; as a rule, active = well fitted curve in the direction sought with a large enough effect; inconclusive = small, poorly fitted or top-dose-only effect, or another doubt; inactive = no such curve, though single readings can be large; an effect the other way counts as inactive or inconclusive. Potency is read from the fitted curve at half-maximal effect.

SMILES | ELG1 genotox | Luc counter | SMN2 splice up | FLuc counter | Rab9 promoter act | NPC1 promoter act
COc1ccc(NC(=O)N2CC3(CCN(C(=O)c4ccco4)CC3)C2)cc1 | / | -4% | -3% | / | / | /
Cc1nn(Cc2ccccc2)c(Cl)c1/C=C/C(=O)OCC(=O)N1CCCC1=O | -2% | -1% | 18% | -16% | -38% | -1%
Cc1nc(-c2cccc(NC(=O)c3cc4cc(Br)ccc4oc3=O)c2)cs1 | 1% | -5% | -2% | -7% | 1% | -3%
O=C(Nc1nc(-c2cc3ccccc3oc2=O)cs1)c1ccc(Br)o1 | 4% | -10% | 28% | 6% | 4% | 10%
CCN(CC(=O)Nc1ccc2c(c1)OCCO2)C(=O)/C=C/c1cccc(Br)c1 | ? | / | / | 15µM* | 17% | 14%
CN(C)C(=O)COc1ccc2cc(-c3ccccc3)c(=O)oc2c1 | ? | -3% | 18µM* | ? | 2µM* | 4µM*
Oc1ccc(/C=N/Nc2ncnc3c2ncn3Cc2ccccc2)cc1O | ? | -3% | -2% | 9.5µM* | 2% | -6%
CC(=N)C1=C(O)CC(c2ccccc2)CC1=O (stereo not drawn) | 1% | / | / | -1% | -2% | -5%
CCN(CC)c1ccc(NC(=O)CCS(=O)(=O)c2ccc3c(c2)oc(=O)n3C)c(C)c1 | / | / | / | -7% | / | /
CCCc1cc(=O)n2[nH]c(-c3ccc(C)cc3)cc2n1 | ? | 0% | 13µM* | 9.5µM* | 4µM* | 4µM*
O=C(NCc1ccc(F)cc1)c1cc(-c2ccco2)on1 | 1% | 3% | 20µM* | 1% | 14% | 2%
CC(C)c1nnc(NC(=O)c2ccc3c(c2)OCO3)s1 | ? | -4% | 1µM* | 1.3µM* | 0.28µM* | 0.45µM*
O=C(Nc1nnc(SCC(=O)N2CCOCC2)s1)c1ccccc1Cl | 13% | -9% | -7% | 8.5µM* | ? | ?
CCOC(=O)c1ccc(N/C=C/C(=O)c2ccccc2)cc1 | -6% | -8% | / | 6µM* | ? | 11%
O=S(=O)(Nc1ccc2c(c1)OCCO2)c1cccc2nsnc12 | 16µM* | 2% | -13% | 24µM* | 1% | 1%
CC1CCN(C(=O)C2COc3ccccc3C2)CC1 (stereo not drawn) | / | / | / | -1% | / | /
COc1cccc(-c2nc(Cn3c(=O)cc(C)c4c(C)nn(-c5ccccc5)c43)c(C)o2)c1OC | / | / | / | -2% | / | /
Cn1c(=O)c2cc(C(=O)NCCCN3CCN(c4ccc(F)cc4)CC3)sc2c2ccccc21 | / | / | -4% | -9% | / | /
COc1ccc(C(=O)Cc2cc(OC)c(OC)cc2[N+](=O)[O-])c(OC)c1 | 4% | 6% | 0% | 17µM* | 22% | 17%
COc1cc(SC)ccc1C(=O)NC(C)C | 4% | -1% | -2% | -4% | -4% | -3%
O=[N+]([O-])c1ccc(Oc2ccc(OCc3ccccc3)cc2)nc1 | -2% | / | / | -5% | -3% | -6%
C/C(=N\NC(=O)Cn1ccc(C(F)(F)F)n1)c1ccc2c(c1)OCO2 | -3% | 0% | -7% | -7% | 11% | -2%
Cc1nc(C(=O)Nc2ccccc2)sc1C(=O)Nc1ccccc1 | 19% | / | / | 13µM* | 3.5µM* | 3.5µM*
CC(C)N(C(=O)COC(=O)CCC(=O)c1cccs1)c1ccccc1 | 0% | / | / | / | / | /
CSc1ccccc1NC(=O)c1cnc2n(c1=O)CCS2 | 4% | -1% | -8% | -12% | 11% | 10%
CC(C)(C)CC(=O)NC1CC(=O)N(c2ccc3c(c2)OCCO3)C1 (stereo not drawn) | / | / | / | -2% | / | /
Cc1ccc(NC(=O)CSCc2cc(=O)n3ccsc3n2)cc1 | -1% | / | / | 3% | -3% | 3%
CC#CCCCC(=O)Nc1cccc(C(=O)O)c1 | 12% | -1% | ? | 24µM* | 3.2µM* | ?

Source: PubChem
